Source: PubChem BioAssay (NCI)
Compounds without any hit were thinned out: in the full panel of roughly 83,000, 20% have a hit.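 Single-dose data. Exposure time 48 hours. Values below 10 considered active.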 Unmarked numbers belong to inactive results. The source made the active and inactive calls.

Test system: HL-60(TB) leukemia
Experiment: NCI-60 one-dose screen, 48 h (100 = growth as untreated, 0 = no growth, -100 = all killed)
Conditions: 10 µM unless noted

Row | Structure (SMILES) | growth
1 | O=C(CCc1nnc2sc(Cc3ccccc3Cl)nn12)c1nc2ccccc2[nH]1 | 104%
2 | COc1cccc(C(=O)NC(c2ccc(C)cc2)c2cc(Cl)c3cccnc3c2O)c1 (configuration not stated) | 4.15% (active)
3 | Cc1cc2c(-c3nc4ccccn4c3N)c(O)c(O)cc2c(O)c1-c1c(C)cc2c(-c3nc4ccccn4c3N)c(O)c(O)cc2c1O | 9.95% (active)
4 | O=C(Cc1ccc(-c2ccc(OCCN3CCOCC3)cc2)cn1)NCc1ccccc1 | -31.2% (active)
5 | CC1=NNC(=O)C1C (configuration not stated) | 124%
6 | CCc1ccc(-c2ccc(-n3nc(C)c4c(N)nc(Cc5ccccc5)nc43)cc2)cc1 | 65%
7 | CCN(CC)CCCCCNc1cc(OC(=O)c2ccccc2)cc2cccnc12 | 79.8%
8 | COc1cc(NC(C)CCCNC(=O)CCC(=O)NCCCNCCCCCCCCNCCCNC(=O)CCC(=O)NCCCC(C)Nc2cc(OC)cc3cccnc23)c2ncccc2c1 (configuration not stated) | 56.5%
9 | O=[N+]([O-])c1ccc(-c2cc(-c3ccc(Nc4nc(Nc5ccc(Cl)cc5)nc(Nc5ccc(Cl)cc5)n4)cc3)no2)cc1 | -63% (active)
10 | COc1cc(-c2nc3ccccc3o2)cc(CN2CCCCC2)c1O | 11.9%
11 | C/C(=C(\c1ccc(OCCN2CCCCCC2)cc1)c1ccc(OC(=O)Cc2ccccc2)cc1)c1ccc(Cl)cc1 | -60% (active)
12 | COc1cc2c3c(n(C)c(=O)c2cc1OC)-c1cc2c(cc1C3=O)OCO2 | 73.6%
13 | CCCN1C(=O)N(CCC)C2C1NN=c1s/c(=C3\C(=O)N(C(C)C)c4ccccc43)c(=O)n12 (configuration not stated) | 0.788% (active)
14 | CCNC(=O)c1[nH]cc(-c2ccc(OC)cc2)c1-c1cc(OC)c(OC)c(OC)c1 | 5.15% (active)
15 | CCOC(=O)c1cc(/C=C/c2cccc(Cl)c2)on1 | 74.9%
16 | CCCOC(=O)N[C@H]1CCc2c(Cl)c(OC)c(OC)c(OC)c2-c2ccc(SC)c(=O)cc21 | -36% (active)
17 | CO[C@H]1CC(=O)n2c3ccccc3c3c4c(c5c6ccccc6n1c5c32)C(=O)NC4=O | 96.9%
18 | COc1ccc(OC)c(Nc2nc3nonc3nc2Nc2cccc(Br)c2)c1 | -14.1% (active)
19 | O=C(Cc1ccc(F)c(Cl)c1)Nc1cc(C2(C(F)(F)F)CC2)nn1Cc1ccccc1 | 100%

Row | Structure (SMILES) | growth
20 | CCN1C(=O)N(CC)C2C1NC(=O)N2/N=C/C=C/c1ccccc1 (configuration not stated) | 0.782% (active)
21 | COc1ccc(NS(=O)(=O)c2ccc(-c3cnc(C4CC4)o3)cc2)cc1 | 76.3%
22 | COc1ccc(-c2[nH]ncc2-c2cc(OC)c(OC)c(OC)c2)cc1 | -35.5% (active)
23 | CC(C)(C)n1cc(-c2ccnc(NCCCNS(=O)(=O)c3ccccc3)c2)c(-c2cccc(O)c2)n1 | 32.8%
24 | Cn1cc(-c2ccc3ncc(-c4ccc(CC(=O)Nc5cc(C(C)(C)C)no5)cc4)nc3c2)cn1 | 40.4%
25 | O=C1c2cccc3cccc(c23)C(=O)N1CC#Cc1ccc2c3c(cccc13)C(=O)N(CCN1CCNCC1)C2=O | 93%
26 | CN(CCCCCl)P(=O)(OCc1ccc([N+](=O)[O-])o1)C(F)(F)C[C@H](NC(=O)CNC(=O)c1ccc(N=[N+]=[N-])cc1)C(=O)NCCc1ccc(O)cc1 (some centres not stated) | 62.6%
27 | COc1ccc(C2CC(c3cc(OC)c(OC)c(OC)c3)=NN2c2ccc(S(N)(=O)=O)cc2)cc1 (configuration not stated) | 2.23% (active)
28 | CC(/C=N/NC(N)=S)Cc1ccc(C(C)C)cc1 (configuration not stated) | 44.3%
29 | CCOC(=O)c1sc(-c2ccc(OS(=O)(=O)c3ccc(C(C)(C)C)cc3)c(C=O)c2)nc1C | 21.3%
30 | Cn1ccnc1C(=O)/C=C/c1ccc(CC(=O)Nc2ccc(S(F)(F)(F)(F)F)cc2)cc1 | -11.5% (active)
31 | COc1ccc(C2C(C#N)=C(N)Oc3c2sc2c(F)cccc32)cc1 (configuration not stated) | -29% (active)
32 | CCN1C(=O)N(CC)C2C1NN=c1s/c(=C\c3ccc[nH]3)c(=O)n12 (configuration not stated) | -48% (active)
33 | CCc1nc2cc(/C=C/C(=O)NO)ccc2c(=O)n1CCc1ccc(OC)cc1 | 0.921% (active)
34 | CCOc1ccc2c(c1)c(C)cc(C)[n+]2CC | 61.5%
35 | CC1CN(S(=O)(=O)c2oc(-c3ccc(Cl)cc3)nc2C#N)CC(C)O1 (configuration not stated) | 23.4%
36 | Cc1ccc(N2C(=O)C=CC2=O)cc1 | 63.2%
37 | C=C1C(=O)O[C@H]2[C@H]1CC/C(Cn1cc(-c3ccc(OC)cc3)nn1)=C\CC[C@@]1(C)O[C@@H]21 | -35.2% (active)
